Article PMC7819943, “Rice protein-binding microarrays: a tool to detect cis-acting elements near promoter regions in rice”
The full ranking holds about 39,000 sequences; the median of “fluorescence intensity (a.u.)” is about 4,300, and the highest 2% start at about 39,000. This excerpt belongs to a sample that is enriched for the highest values.

The sequences below were run against T1, OsSMF1 (Oryza sativa, UniProt Q6ZLB0 1-436) (assay: protein-binding microarray (RPBM); PBS, 2% BSA, 51.3 ng/ul salmon testes DNA, 50 uM zinc acetate, 200 nM TF, 25 C, 1 h; high values mean tight binding). Conditions: protein: recombinant; tags: N-terminal polyhistidine and DsRed monomer fusion (pET32a); chain copies: 2; label: CyDye5-dUTP incorporated in the synthesized complementary strand; 3' TTTTT single-stranded linker to array surface; dsDNA, one strand shown.
T1 sequence: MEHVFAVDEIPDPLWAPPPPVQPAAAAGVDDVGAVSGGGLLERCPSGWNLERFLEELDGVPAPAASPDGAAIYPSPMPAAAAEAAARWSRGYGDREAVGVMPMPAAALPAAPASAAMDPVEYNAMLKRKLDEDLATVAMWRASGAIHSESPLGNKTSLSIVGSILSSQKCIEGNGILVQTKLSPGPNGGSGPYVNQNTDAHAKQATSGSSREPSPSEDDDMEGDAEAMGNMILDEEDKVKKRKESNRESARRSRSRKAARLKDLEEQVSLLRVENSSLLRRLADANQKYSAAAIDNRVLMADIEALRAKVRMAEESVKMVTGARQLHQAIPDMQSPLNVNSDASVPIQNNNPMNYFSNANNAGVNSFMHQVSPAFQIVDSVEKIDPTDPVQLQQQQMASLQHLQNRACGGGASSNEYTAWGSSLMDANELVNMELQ
In short: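 Transcription factors were made in E. coli BL21-CodonPlus as N-terminal fusions to a polyhistidine tag and DsRed, then purified on Ni–NTA. After primer extension with Cy5-dUTP and blocking with 2% BSA, a custom Agilent array was exposed for 1 h at 25 °C to 200 nM protein in PBS, 2% BSA, salmon testes DNA and 50 µM zinc acetate. Washed arrays were scanned on an Axon 4000B, and the binding signal is per-feature fluorescence intensity in arbitrary units.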

| Sequence | binding signal |
| --- | --- |
| CTCCGTGAGCCCTTCCTCCTCCGCTCCTCTCCTTTCCGCCCGGAGTCACCTAGTGCAG | 15600 fluorescence intensity (a.u.) |
| AATCGTGCTCGATTGACCTCACTAATTCATCCCTGTAACCCGGAGTCACCTAGTGCAG | 25700 fluorescence intensity (a.u.) |
| TGCCAATGTTCCAATTGGTGTTGTCATCTTTGGGTTACCACGGAGTCACCTAGTGCAG | 14100 fluorescence intensity (a.u.) |
| GGATAAGTGCCCCTACCAATAGGTGGACCCTTGTCACTGGCGGAGTCACCTAGTGCAG | 19300 fluorescence intensity (a.u.) |
| GTGATTTATCCGAGCAGAGTGGCGGCGGCTTCGCCGAGTACGGAGTCACCTAGTGCAG | 39600 fluorescence intensity (a.u.) |
| AAAATGTGAATCTTTTGTATAGCCAGCTTCTTCTAAAACACGGAGTCACCTAGTGCAG | 24900 fluorescence intensity (a.u.) |
| ATTTTATTGGGATCAAATTACCACGTAGGCGCCACGTCAACGGAGTCACCTAGTGCAG | 20900 fluorescence intensity (a.u.) |
| GGATTGGCGACTCGACGTTGACAACATGACATATGAGGTACGGAGTCACCTAGTGCAG | 4210 fluorescence intensity (a.u.) |
| GTAAGTTGAATGATGTCATATATTTAATTTTACGGTAAGTCGGAGTCACCTAGTGCAG | 6940 fluorescence intensity (a.u.) |
| ATGGTGGTTGTGTCTTATATTTTGGAATGGAGGGACTTATCGGAGTCACCTAGTGCAG | 21300 fluorescence intensity (a.u.) |
| ACATCCTATCCCGTGCATTGAATCAGCATTGTACAGCAAACGGAGTCACCTAGTGCAG | 3370 fluorescence intensity (a.u.) |
| CTACTAATAAGGCGTGTTATTATTGGTCATCAATGGCGTCCGGAGTCACCTAGTGCAG | 3300 fluorescence intensity (a.u.) |
| CTCCAGCAGCTGCTCGCTCGTCATCACCGCGATGCTGCCGCGGAGTCACCTAGTGCAG | 3490 fluorescence intensity (a.u.) |
| ATTTTCATGCTTAGATGTAGTAACTACACCAACATTACATCGGAGTCACCTAGTGCAG | 3310 fluorescence intensity (a.u.) |
| TCTCTTCCCCTCTCCGCGCCGCCCTCCGCCCCGCCCGCGGCGGAGTCACCTAGTGCAG | 3270 fluorescence intensity (a.u.) |
| GCCTTCCCTTCCTTCCTCTGCCAATGGCCGCGCGTCAGCCCGGAGTCACCTAGTGCAG | 3390 fluorescence intensity (a.u.) |
| CCTCTCCAGTACGCGTCGCCCCGCCACGTCAGCGACTGGCCGGAGTCACCTAGTGCAG | 41600 fluorescence intensity (a.u.) |
| TTGGCTGGAGCATCGTCACTACTATTCGACACTAAGGTGTCGGAGTCACCTAGTGCAG | 3240 fluorescence intensity (a.u.) |
| CGGCGTGGCCGCTGCGTCACGGGCGACTGCGCCAGCGTGCCGGAGTCACCTAGTGCAG | 5890 fluorescence intensity (a.u.) |
| TCGCCAACTCGCGCCCAATCCCGGCTTGACACGTCACCCCCGGAGTCACCTAGTGCAG | 42000 fluorescence intensity (a.u.) |
| TGATTTAAACATGTTATGTAAGGAGAGTTGGAGACAGATACGGAGTCACCTAGTGCAG | 22000 fluorescence intensity (a.u.) |

| Sequence | binding signal |
| --- | --- |
| GTGCCTCCGTAGCAATGCCACGTCAGCATATGGAGCGGGTCGGAGTCACCTAGTGCAG | 44600 fluorescence intensity (a.u.) |
| CTGCGCGTAGAAGTGACGCAAGAAGGCAGCGGGCCCACTACGGAGTCACCTAGTGCAG | 3230 fluorescence intensity (a.u.) |
| TTAAAGAAATGGTTGGTGCTGCTCCGACTCCCTGTTTCCTCGGAGTCACCTAGTGCAG | 16200 fluorescence intensity (a.u.) |
| ATTGACATGGAGTCATGGACACTCTCCCTGCCTCCTCCCTCGGAGTCACCTAGTGCAG | 3370 fluorescence intensity (a.u.) |
| TGTTTCTTTTCTTCAGACTAGTCACCTACGGTTTACTATTCGGAGTCACCTAGTGCAG | 3720 fluorescence intensity (a.u.) |
| GTGTGAAACTCATACAAATATAAAATTACTGAACTACCGTCGGAGTCACCTAGTGCAG | 49600 fluorescence intensity (a.u.) |
| ACCAAAGTTGGTACAAGTGTATAATCAGAATGGGAGAGCGCGGAGTCACCTAGTGCAG | 21600 fluorescence intensity (a.u.) |
| AAATTTGTACCATCTTGTTGTCCATCATTCTTGACAAGAGCGGAGTCACCTAGTGCAG | 3280 fluorescence intensity (a.u.) |
| TCCGTTGAGATCAGCACTTTCTAGCAGCTGTACAAGAGACCGGAGTCACCTAGTGCAG | 3740 fluorescence intensity (a.u.) |
| AACCAGTCGCCGCTCGCCACGTGGCACCCTCCACCTCCCTCGGAGTCACCTAGTGCAG | 50500 fluorescence intensity (a.u.) |
| CACTGTCCATCCATGGTGGTGGTCAGACAACCCCAGCACACGGAGTCACCTAGTGCAG | 3990 fluorescence intensity (a.u.) |
| TTAGTATGTGATTAATTTAGTATTAATTATTTAACTATAACGGAGTCACCTAGTGCAG | 31900 fluorescence intensity (a.u.) |
| GATTCGAGATTCAGGTAGGTTGTATAGTTCACGGGAGCAACGGAGTCACCTAGTGCAG | 64500 fluorescence intensity (a.u.) |
| GTAAACGCATGCCTTTTCGCAAATTTGTAAAACGAAACGACGGAGTCACCTAGTGCAG | 31500 fluorescence intensity (a.u.) |
| CGTCCACGTCCATCTCCGCCGCTGACAGCACCAGCTCTTCCGGAGTCACCTAGTGCAG | 5020 fluorescence intensity (a.u.) |
| ACAGGCATAGAGGCTGCTGACACACACCATCCGATCTGTCCGGAGTCACCTAGTGCAG | 4990 fluorescence intensity (a.u.) |
| CGTCGACCACCACCACGCTCTTGCCCCTGATGACGCCGTGCGGAGTCACCTAGTGCAG | 6870 fluorescence intensity (a.u.) |
| GGGATGGCCAGATTGGAACTCAGCAGACTCGCTGATGACTCGGAGTCACCTAGTGCAG | 3800 fluorescence intensity (a.u.) |
| TGGATATGCATGCGTACGTACGTAGCTTACCTATAGCTAGCGGAGTCACCTAGTGCAG | 3500 fluorescence intensity (a.u.) |
| AACAAAAGTTGTTTTGACTCACGCGGTGGCTGTTGTCTGTCGGAGTCACCTAGTGCAG | 6340 fluorescence intensity (a.u.) |
| TTTAATTCAAATGCCACCTAAGCACCACGTCAGCGAAACCCGGAGTCACCTAGTGCAG | 42600 fluorescence intensity (a.u.) |
